A selection: hits, their analogues and other compounds. The true share with any hit is near 3.3%.
LmPK inh = blocks Leishmania mexicana pyruvate kinase activity | Q27686 | purified LmPK, Kinase-Glo ATP luminescence, 1 h | Potency, µM (doses to about 57.5 µM), for the others: at the highest dose activity change, negative = inhibition, most hits filed as inhibitors | 290,000 compounds, 0.37% hits | AID 1721; further: on the % scale 0 is the no-effect control and ±100 the full control effect
Target sequence (Q27686 whole entry, looked up): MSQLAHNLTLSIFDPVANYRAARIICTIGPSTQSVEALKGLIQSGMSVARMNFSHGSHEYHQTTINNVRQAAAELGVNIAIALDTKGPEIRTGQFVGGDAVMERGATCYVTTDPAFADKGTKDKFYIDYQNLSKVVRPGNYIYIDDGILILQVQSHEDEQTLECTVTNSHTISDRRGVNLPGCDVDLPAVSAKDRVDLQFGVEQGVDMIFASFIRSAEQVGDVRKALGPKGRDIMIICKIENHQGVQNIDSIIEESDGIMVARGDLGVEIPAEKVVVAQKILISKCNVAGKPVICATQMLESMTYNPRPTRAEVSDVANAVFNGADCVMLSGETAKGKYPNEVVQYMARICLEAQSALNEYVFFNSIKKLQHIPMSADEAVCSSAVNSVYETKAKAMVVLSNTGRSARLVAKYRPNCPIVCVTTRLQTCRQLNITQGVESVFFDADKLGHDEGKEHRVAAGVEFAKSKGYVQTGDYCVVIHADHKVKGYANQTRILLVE
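Kinase-Glo luminescence read after 1 h RT reaction of 0.1 nM LmPK with 0.5 mM PEP and 0.1 mM ADP. Activity scaled between uninhibited and enzyme-free controls.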
NS1 function inh = blocks influenza NS1 protein function; Potency, µM (titrated, usually from 46.1 µM), for the others: top-dose activity, positive = more growth; 270,000 compounds, 0.4% hits; AID 2326; calls by dose curve; further: actives are rising curves; nearly all actives have a fitted effect of over 50% in size
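Compounds were scored for reversing the slow growth caused by influenza A NS1 in S. cerevisiae, measured by optical density at 600 nm. Assay medium contained 2% galactose at pH 6.0; NS1-free yeast of the same strain were the positive control.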
TbPYK inhibitor = blocks Trypanosoma brucei pyruvate kinase. Q57TT1. TbPYK enzyme, Kinase-Glo Plus ATP luminescence, 45 min. Potency, µM (series often up to 76.8 µM), for inactives: top-dose activity, negative = inhibition, actives largely listed as inhibitors. 410,000 compounds, 0.12% hits. AID 624173; further: on the % scale 0 is the no-effect control and ±100 the full control effect; nearly all actives have a fitted effect of over 50% in size
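Screened from lowest to highest concentration, compounds were pinned into TbPYK/substrate mixtures, and ADP (130 uM final) was added. Plates sat at room temperature for 45 min prior to Kinase-Glo Plus detection by luminescence.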
RE007 growth inh = less growth of the S. pombe RE007 Vpr strain | S. pombe RE007 Vpr strain, BacTiter-Glo ATP luminescence, 24 h | Potency, µM (titrated, usually from 92.2 µM), inactives show at the highest dose activity change, negative = less growth, usual class: inhibitors | 360,000 compounds, 0.21% hits | AID 651644; active means well fitted falling curve with a large enough effect; inconclusive means small, poorly fitted or top-dose-only effect; inactive means no such curve, though single readings can be large or run the other way; further: on the % scale 0 is the no-effect control and ±100 the full control effect; nearly all actives have a fitted effect of over 50% in size
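Fission yeast strain RE007, carrying one chromosomally integrated HIV-1 vpr copy, was seeded at OD 0.01 in PMG+AL medium with 23 nL pinned compound. After 24 h at 30 °C and 99% humidity, viability was read by BacTiter-Glo luminescence.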
SARS PLP yeast = blocks SARS-CoV papain-like protease in a yeast assay | AID 485353 | Potency, µM (doses to about 32.9 µM), without a hit: at the top dose activity, positive = growth rescue, actives largely listed as activators | S. cerevisiae expressing SARS-CoV PLpro, growth rescue | 330,000 compounds, 0.19% hits; calls by dose curve; further: 0% is about no effect; nearly all actives have a fitted effect of over 55% in size
Sm TGR block = inhibitors of Schistosoma mansoni thioredoxin glutathione reductase; 360,000 compounds, 3% hits; Potency, µM (titrated, usually from 114 µM), for the others: top-dose activity change, negative = inhibition, usual class: inhibitors; AID 485364; Q962Y6; purified TGR, DTNB reduction, TNB absorbance 405 nm; further: on the % scale 0 is the no-effect control and ±100 the full control effect; nearly all actives have a fitted effect of over 60% in size
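First, TGR (20 nM dispensed) and NADPH were mixed with compound. Second, a 15 min room-temperature incubation followed. Third, further NADPH and then DTNB were added to start the reaction. Finally, TNB absorbance was monitored kinetically.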
* = called active by the depositor; ? = inconclusive; . = not tested or not shown; [ ] = dose if it differs, or a comment. Unless noted, the call rests on the fitted dose curve; in most records, active means well fitted curve in the direction sought with a large enough effect; inconclusive means small, poorly fitted or top-dose-only effect, or another doubt; inactive means no such curve, though single readings can be large; an effect the other way counts as inactive or inconclusive. Potency means the concentration at half of the fitted maximal effect.

SMILES	LmPK inh	NS1 function inh	TbPYK inhibitor	RE007 growth inh	SARS PLP yeast	Sm TGR block
Cc1ccc(C(C)C)c(OCC(=O)Nc2cc(-c3nc4ccccc4[nH]3)ccc2C)c1	.	.	-4.0%	.	.	-9.6%
CCCN(CCC)CCNC(=O)CS(=O)Cc1nc(-c2ccc(OC)c(OC)c2)oc1C (stereo unspecified)	.	.	2.3%	.	.	-27.9%
Cc1cccc(NC(=S)NCC23C=CC(O2)C2C(=O)N(c4ccc(Cl)cc4)C(=O)C23)c1 (stereo unspecified)	-5.9%	-5.2%	-23.0%	3.55µM*	-83.5%	3.16µM*
S=c1[nH]nc(Cc2ccccc2)n1-c1cccc2ccccc12	10µM*	-12.3%	3.55µM*	13.0%	5.6%	12.9%
O=C(NC1CCCC1)C(c1cccs1)N(Cc1ccco1)C(=O)c1csnn1 (stereo unspecified)	0.5%	-7.3%	-3.6%	-2.6%	8.9%	35.5µM*
O=C(C1CCC(C(=O)N2CCc3ccccc32)CC1)N1CCc2ccccc21 (stereo unspecified)	-1.5%	2.2%	-7.8%	-1.0%	3.0%	-5.7%
COc1ccc(-c2nnc(SCC(=O)N(C)Cc3ccccc3)o2)cc1OC	.	.	-5.2%	.	.	4.9%
CCCCC1=CC2=CC(=O)C(C)(OC(=O)CC)C(=O)C2=CN1CCc1c[nH]c2ccccc12 (stereo unspecified)	0.3%[11.5 µM]	?	2.0%	-12.7%	-2.8%	44.7µM*
O=C(NC(=S)Nc1ccccc1)c1cccs1	-0.8%	15.5%	0.7%	-13.1%	-2.9%	7.94µM*
COc1ccc(CNC(=O)C2CCN(S(=O)(=O)N3CCCCC3)CC2)cc1	0.8%	6.4%	5.9%	-2.0%	1.1%	-0.2%
O=[N+]([O-])c1cc(S(=O)(=O)C(F)(F)F)ccc1Sc1nc2ccccc2[nH]1	4.9%	3.2%	1.8%	-7.8%	-22.8%	28.2µM*
CCCC[n+]1ccn(C2=C([O-])c3ccccc3C(=O)/C2=N\S(=O)(=O)c2ccccc2)c1	-7.0%	7.3%	5.2%	-1.9%	-0.4%	3.2%
COC(=O)[C@@H]1Cc2c([nH]c3ccccc23)C(C)(C)N1C(=O)CCl	-1.1%	1.4%	-7.6%	-9.8%	-1.5%	31.6µM*
O=C(N/C(C(=O)N1CCOCC1)=C(\Sc1ncccn1)c1ccccc1)c1ccccc1	-13.4%	7.7%	1.9%	19.9%	-3.1%	39.8µM*
C(=N\Nc1nc2ccccc2[nH]1)/c1cccs1	14.1µM*	-99.0%	-4.7%	6.6%	-1.8%	-17.3%
O=C(NCCN1CCCC1)c1ccc(Cn2c(=S)[nH]c3ccc(Br)cc3c2=O)cc1	-7.1%	.	-25.1%	-19.9%	-2.7%	-7.4%
CCCCN=Cc1c(C)[nH]n(-c2ccccc2)c1=S	?	.	7.94µM*	1.2%	4.6%	0.1%
COc1cccc(C(=O)NCCS(=O)(=O)NCc2ccco2)c1	.	.	-0.4%	63.0%	0.0%	?
COc1ccc(N2C(=O)CC(Nc3cccc([N+](=O)[O-])c3)C2=O)cc1 (stereo unspecified)	-9.2%	-2.2%	0.4%	-16.8%	-0.4%	?
Oc1cc2c(cc1CN1CCN(c3ccccc3F)CC1)OCO2	13.1%	15.2%	3.8%	-13.4%	2.0%	1µM*
COc1ccc(C(=O)NCCS(=O)(=O)NCc2ccco2)cc1	.	.	2.8%	0.0%	-4.4%	44.7µM*
O=C1c2ccccc2C(=O)N1SC1CCCCC1	32.5%	-71.4%	?	44.7µM*	-32.4%	44.7µM*
COc1cccc(CNC(=O)CCS(=O)(=O)c2cccc3nonc23)c1	-4.2%	-11.5%	-1.6%	?	-0.6%	44.7µM*
O=S(=O)(NCCC1=CCCCC1)c1cccc(S(=O)(=O)N2CCOCC2)c1	5.8%	-3.8%	?	-28.2%	4.7%	1.8%
CCOC(=O)C1CCN(Cc2c(O)ccc3ccccc23)CC1	1.7%	-0.4%	1.7%	4.8%	-6.8%	3.55µM*
SMILES	LmPK inh	NS1 function inh	TbPYK inhibitor	RE007 growth inh	SARS PLP yeast	Sm TGR block
COc1ccc(OC)c2sc(N(CCCN(C)C)C(=O)CCS(=O)(=O)c3ccccc3)nc12	.	.	-8.3%	2.6%	-3.9%	3.16µM*
COc1ccc(OC)c(S(=O)(=O)NCCc2sc(-c3cccnc3)nc2C)c1	.	.	5.6%	.	.	-24.0%
O=C(CSc1ncnc2sc3c(c12)CCCC3)c1ccco1	3.4%	-14.1%	-18.9%	-9.8%	0.3%	-24.2%
CC(C)[C@@]1(NC(=O)[C@H]2C[C@H]3c4cccc5[nH]cc(c45)C[C@@H]3N(C)C2)O[C@]2(O)[C@H]3CCCN3C(=O)CN2C1=O (tested in a mixture with another compound)	.	.	-0.4%	.	.	.
CCc1cc(C(c2ccccn2)N2CCN(C)CC2)c(NC(=O)c2ccccc2)s1 (stereo unspecified)	-6.9%	?	6.1%	-14.6%	?	11.2µM*
CCOC(=O)c1nc(Nc2ccc(C(=O)OC(C)C)cc2)c2ccccc2n1	.	.	-8.1%	.	.	-2.0%
COc1ccc(NS(=O)(=O)c2ccc(NC(=O)c3ccc(Br)cc3)cc2)nn1	-2.0%	-2.5%	-2.8%	-4.8%	-0.3%	.
CN(C(=O)CC1C(=O)NCCN1Cc1ccc(F)cc1)C1CCOCC1 (stereo unspecified)	-6.5%	0.8%	-3.6%	5.1%	1.2%	54.6%
COc1ccc(C)cc1NC(=O)c1noc2c1CSc1ccccc1-2	.	.	1.1%	.	.	8.8%
O=C1c2ccccc2C(Nc2ccc(F)c(Cl)c2)N1Cc1ccco1 (stereo unspecified)	1.7%	-99.5%	-18.7%	-10.8%	-27.0%	12.6µM*
CCOC(=O)c1cc(-c2ccc(C)cc2)n(CC(=O)Nc2ccccc2F)c1C	.	.	0.8%	.	.	5.3%
Cc1cc2ncn(CC(=O)O)c2cc1C	.	-2.8%	.	.	.	.
COc1ccc(-n2c(CN3CCN(c4ccccc4)CC3)nc3ccc([N+](=O)[O-])cc3c2=O)c(OC)c1	-0.8%	-0.9%	-0.9%	2.9%	-2.2%	?
CCn1c2ccccc2c2cc(CN3CCN(Cc4cc(OC)ccc4O)CC3)ccc21	-6.7%	.	-11.8%	-19.5%	8.0%	-27.2%
CC(C)(C)c1ccc(S(=O)(=O)N2CCN(Cc3cc4c(cc3O)OCO4)CC2)cc1	.	.	6.3%	9.4%	-0.9%	2.82µM*
O=[N+]([O-])c1ccccc1CNCCCCCO	.	.	-9.7%	-9.4%	-6.8%	50.1µM*
CCOC(=O)c1cnn2c(C(F)(F)F)cc(-c3ccc(Br)cc3)nc12	.	.	-6.6%	.	.	39.8µM*
N#Cc1c(-c2ccco2)cc(-c2ccccn2)nc1N	-1.9%	1.1%	-17.1%	0.1%	-3.1%	10µM*
Cc1cccc(NC(=O)c2oc3ccc(S(=O)(=O)N4CCC5(CC4)OCCO5)cc3c2C)c1C	.	.	-4.5%	.	.	-27.1%

High-throughput results from PubChem BioAssay.
